# PMC4336329 (PLoS ONE, 2015)
# In all, about 310,000 compounds went through this assay and about 14,000 (4.5%) showed an effect of 50% or more. The effect is printed as a negative number. This excerpt belongs to a sample that is enriched for strong results.
# Target: human ether-à-go-go-related gene (hERG) potassium channel (human, UniProt Q12809)
# Assay: primary screen, population patch clamp on CHO cells stably expressing hERG; higher = less effect of the substance
# 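Further: peak tail current of the secondary pulse compared with the same well before compound.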
# Chain of human ether-à-go-go-related gene (hERG) potassium channel (Q12809 whole entry, looked up): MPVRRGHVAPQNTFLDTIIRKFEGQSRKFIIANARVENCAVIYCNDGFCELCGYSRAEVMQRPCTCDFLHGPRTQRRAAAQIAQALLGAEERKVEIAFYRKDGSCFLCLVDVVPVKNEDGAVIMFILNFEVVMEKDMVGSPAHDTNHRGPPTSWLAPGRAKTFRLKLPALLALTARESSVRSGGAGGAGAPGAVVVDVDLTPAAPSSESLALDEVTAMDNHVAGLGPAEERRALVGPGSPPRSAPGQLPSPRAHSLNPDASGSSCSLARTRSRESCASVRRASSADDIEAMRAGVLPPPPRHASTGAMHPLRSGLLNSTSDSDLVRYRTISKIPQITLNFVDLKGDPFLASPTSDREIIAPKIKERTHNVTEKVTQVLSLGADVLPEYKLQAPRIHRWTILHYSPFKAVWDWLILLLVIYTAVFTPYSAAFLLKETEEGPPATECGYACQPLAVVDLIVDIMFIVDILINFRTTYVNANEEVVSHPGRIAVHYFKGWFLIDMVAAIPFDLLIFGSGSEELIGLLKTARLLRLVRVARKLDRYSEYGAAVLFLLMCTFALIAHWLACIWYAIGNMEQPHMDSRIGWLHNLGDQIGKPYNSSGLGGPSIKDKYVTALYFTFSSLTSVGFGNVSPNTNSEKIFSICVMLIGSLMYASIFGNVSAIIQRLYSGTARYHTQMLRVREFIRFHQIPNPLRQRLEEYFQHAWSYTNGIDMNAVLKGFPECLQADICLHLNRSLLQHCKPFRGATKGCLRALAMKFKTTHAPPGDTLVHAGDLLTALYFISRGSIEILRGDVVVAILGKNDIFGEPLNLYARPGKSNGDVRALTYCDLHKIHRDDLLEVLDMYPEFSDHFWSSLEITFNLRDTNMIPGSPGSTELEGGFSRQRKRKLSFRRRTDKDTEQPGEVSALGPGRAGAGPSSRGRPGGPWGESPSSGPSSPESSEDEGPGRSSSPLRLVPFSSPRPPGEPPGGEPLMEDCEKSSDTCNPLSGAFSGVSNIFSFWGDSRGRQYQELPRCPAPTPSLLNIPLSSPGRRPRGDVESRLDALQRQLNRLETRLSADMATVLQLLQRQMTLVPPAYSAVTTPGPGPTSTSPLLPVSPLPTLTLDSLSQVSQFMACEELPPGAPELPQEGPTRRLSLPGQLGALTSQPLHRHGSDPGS
row,SMILES,"hERG current change (%, negative = inhibition) at 10uM [%]"
1,O=C(Nc1ccc([N+](=O)[O-])cc1)c1cc(-c2ccccn2)nc2c(Cl)cccc12,33
2,CCCCOc1ccc(-c2csc(N)n2)cc1[N+](=O)[O-],11.2
3,CCc1ccc(-c2cc3c(=O)n(CC(=O)NCCCN4CCN(C)CC4)ncn3n2)cc1,-4.24
4,Cc1cccc(NC(=O)c2ccc3nc(N4CCOCC4)sc3c2)c1C,-34.7
5,COc1cc(C(=O)NC(=S)NNC(=O)c2ccc3c(c2)OCO3)cc(OC)c1OC,8.08
6,COC(=O)C1=C(C(=O)OC)[C@@H]2N(C)c3ccccc3[C@@]23C[C@@H](C(=O)OC)N(C(=O)c2cccs2)C3=N1,-10.1
7,Cc1ccc(S(=O)(=O)N(C)CCCC(=O)NCc2ccc3c(c2)OCO3)cc1,-23.5
8,CN(CC(=O)Nc1ccccc1Cl)C(=O)Cn1cc(C(F)(F)F)cc(Cl)c1=O,-6.27
9,Cc1cc2c(c(=O)o1)C(c1cccs1)C(C#N)=C(N)O2 (centres unmarked),4
10,COc1ccc(C(=O)Nc2ccc3c(c2)nc(CN2CCN(C(C)=O)CC2)n3C)cc1,-0.777
11,Cc1ccc(NC(=O)C(=O)NCCN2CCN(Cc3ccc([N+](=O)[O-])cc3)CC2)cc1,-72.8
12,COC(=O)CSc1nnc(CSc2nc(C)cc(C)n2)n1Cc1ccco1,7.23
13,CCC(=O)N1CCc2cc(Br)cc(S(=O)(=O)N3CCCCCC3)c21,-28.6
14,Cc1ccc(C(=O)CC2(O)C(=O)N(CN3CCOCC3)c3ccccc32)cc1 (centres unmarked),-2.38
15,O=[N+]([O-])c1ccc(Cl)c(S(=O)(=O)/N=C(/c2ccccc2)N2CCOCC2)c1,3.91
16,Br.CC1(C(=O)CSc2nc3ccccc3s2)CCC(=O)O1 (centres unmarked),-2.67
17,COc1ccc(-c2cc(=O)[nH]c(=O)[nH]2)cc1,-3.74
18,CC(C)CC(=O)N1CCN(c2ccc([N+](=O)[O-])cc2Cl)CC1,-59.9
19,COc1ccc(-n2c(Cc3cccc([N+](=O)[O-])c3)nc3ccccc3c2=O)cc1,-69.4
20,Cc1cc(C)c2nc(C(F)(F)F)nc(N3CCN(C(=O)c4ccco4)CC3)c2c1,6.1
21,COc1cc(C(=O)OC(C)CN2CCCC2)cc(OC)c1OC.Cl (centres unmarked),-12.2
22,CCCCn1nnnc1SCC(=O)N(CC)CC,10.4
23,Cc1ccc(NC(=O)c2ccn(C)n2)c(Br)c1,0.15
24,CC(=O)c1ccc(N2CCN(C(=O)CCc3ccccc3)CC2)cc1,-54.1
25,O=C(c1ccc(-c2ccccc2Cl)o1)N1CCN(c2ccccc2O)CC1,8.64
26,CCC1=NN(C(=O)c2ccc(C)cc2)C(O)(c2ccc(Br)cc2)C1 (centres unmarked),-10.7
